Compounds without any hit were thinned out: in the full panel of roughly 83,000, 20% have a hit.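 Percent growth is the endpoint: 0 to 100 indicates growth inhibition (40 means 60% inhibition), 0 means no net growth, and negative values indicate cell death.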 A number with no mark means an inactive call. Active and inactive are the calls of the source. Rule for the calls: active = growth percent below 10; inactive = the rest.
Assays:
Assay in all cases: NCI-60 one-dose screen, 48 h (100 = growth as untreated, 0 = no growth, -100 = all killed)
Conditions in all cases: 10 µM
SR leukemia = tested on: SR leukemia
RPMI-8226 leukemia = tested on: RPMI-8226 leukemia
OVCAR-8 ovarian = tested on: OVCAR-8 ovarian
OVCAR-5 ovarian = tested on: OVCAR-5 ovarian
OVCAR-4 ovarian = tested on: OVCAR-4 ovarian
SK-OV-3 ovarian = tested on: SK-OV-3 ovarian
IGROV1 ovarian = tested on: IGROV1 ovarian
OVCAR-3 ovarian = tested on: OVCAR-3 ovarian
HS 578T breast = tested on: HS 578T breast
NCI/ADR-RES ovarian = tested on: NCI/ADR-RES ovarian

| SMILES | growth (SR leukemia) | growth (RPMI-8226 leukemia) | growth (OVCAR-8 ovarian) | growth (OVCAR-5 ovarian) | growth (OVCAR-4 ovarian) | growth (SK-OV-3 ovarian) | growth (IGROV1 ovarian) | growth (OVCAR-3 ovarian) | growth (HS 578T breast) | growth (NCI/ADR-RES ovarian) |
| --- | --- | --- | --- | --- | --- | --- | --- | --- | --- | --- |
| COc1ccc(C(c2ccc(OCCN(C)C)cc2)c2cc3ccccc3c3ccccc23)cc1 (stereo not given) | -30.6% (active) | 13.2% | 70.2% | 79.3% | 77.9% | 106% | 61.7% | 62.6% | 75.1% | 68.1% |
| CC(=O)Nc1ccc2c(c1)C(=O)c1cccc(C(=O)O)c1-2 | 123% | 105% | 106% | 103% | 108% | 108% | 135% | 118% | 109% | 107% |
| Cc1noc(C)c1CSc1ccccc1C(=O)N1CCN(c2cccc(C(F)(F)F)c2)CC1 | 39% | 54.3% | 94.2% | 88.1% | 67% | 75.3% | 83.7% | 82.1% | 90.4% | 72.3% |
| NS(=O)(=O)Oc1ccc(-c2ccc3sccc3c2)cc1 | 115% | 107% | 102% | 88.8% | 97.3% | 108% | 101% | 106% | 44.6% | 95.3% |
| Cc1c2c(nn1C(=O)c1nn(-c3ccc(Cl)cc3)cc1O)-c1ccccc1CC2 | -39.9% (active) | -35.3% (active) | 6.41% (active) | 40.8% | 15.6% | 13% | 17.8% | -3.9% (active) | 71.5% | 6% (active) |
| COc1ccc(C(=O)N/N=C/c2cc(C(F)(F)F)ccc2Cl)cc1 | 102% | 121% | 102% | 95.5% | 91.7% | 99.8% | 106% | 108% | 92.6% | 90.9% |
| Cc1ccc(N=Nc2ccccc2)cc1 | 90.3% | 100% | 106% | 99.7% | 108% | 89.4% | 102% | 105% | 103% | 102% |
| COc1cc(/C=C/c2cc(/C=C/c3ccc(O)c(OC)c3)n(C(=O)Nc3ccc(C)cc3)n2)ccc1O | -14.7% (active) | -14.5% (active) | -2.98% (active) | 20.5% | 16.1% | -29.1% (active) | 4.76% (active) | -34.1% (active) | -16% (active) | 20.5% |
| COc1ccc(/C=C2/SC(=S)NC2=O)c(OC)c1OC | 72.4% | 79.4% | 91.5% | 72.8% | 87.7% | 91.1% | 105% | 89.6% | 63.6% | 85.2% |
| Cc1cc(CC(C)CC(C)(C)C)n(O)c(=O)c1 (stereo not given) (tested in a mixture with another compound) | 2.72% (active) | 39.8% | 20% | 41.4% | 22.4% | 57.6% | 9.36% (active) | 24.2% | 62.8% | 0.595% (active) |
| CCC(C)[C@H](NC(C)=O)C(=O)N[C@@H](CCCNC(=N)N)C(=O)N[C@@H](CCCCN)C(=O)N[C@@H](CC1CCC(O)CC1)C(=O)NC(C(=O)N[C@@H](CCSC)C(=O)N[C@@H](CCCNC(=N)N)C(=O)N[C@@]1(C)CCC/C=C\CCC[C@@](C)(C(=O)NC(C(=O)N[C@@H](CCC(=O)O)C(=O)N[C@@H](CC(C)C)C(=O)N[C@H](C(=O)N[C@@H](CCC(=O)O)C(N)=O)C(C)C)[C@@H](C)O)NC(=O)[C@H](CCC(N)=O)NC(=O)[C@H](CC(C)C)NC(=O)[C@H](CC(C)C)NC1=O)[C@@H](C)O (stereo not given in full) | 98.5% | 95% | 98.4% | 115% | 100% | 98.4% | 100% | 104% | -7.65% (active) | 108% |
| COc1cc(Cc2cc(-c3ccccc3)n[nH]c2=O)cc(OC)c1OC | 25% | 53.5% | 75.2% | 93.1% | 70.1% | 71.2% | 63.3% | 47.2% | 68.2% | 28.8% |
| CCOC(=O)c1cc(C(=O)c2ccc(OC)c(OC)c2)n2ccncc12 | 78.5% | 88.3% | 94.9% | 124% | 104% | 64.2% | 102% | 108% | 102% | 96.9% |
| CCCN1CN2C(=O)N3CN(CCC)CN4C(=S)N(C1)C2C34 (stereo not given) | 79.3% | 105% | 108% | 95.2% | 103% | 86.1% | 99.3% | 103% | 113% | 103% |
| CNS(=O)(=O)Oc1ccc(-c2ccc3occc3c2)cc1 | 111% | 109% | 99.5% | 88.8% | 98.4% | 111% | 99.8% | 107% | 110% | 102% |
| COc1cc(C2CC(c3ccccc3)=NN2C(C)=O)cc(OC)c1OC (stereo not given) | 28.1% | 81.7% | 51.2% | 92.3% | 78.5% | 47.5% | 24.6% | -10.7% (active) | 48.4% | 11.1% |
| CC(C)c1cc(N=O)cc(C(C)C)c1O | 106% | 93.5% | 103% | 97.2% | 104% | 109% | 121% | 110% | 107% | 99.8% |
| CCOC(=O)c1cc(C(=O)c2cc(OC)c(OC)c(OC)c2)n2ccc(-c3cc[n+](CC(=O)c4cc(OC)c(OC)c(OC)c4)cc3)cc12 | -16.4% (active) | -22.2% (active) | 7.09% (active) | 92.5% | -33.2% (active) | 99.3% | 83.2% | 82% | 69.4% | 94.4% |
| COc1cccc(N=Nc2cccc(OC)c2)c1 | 92.8% | 87% | 96.2% | 90.6% | 104% | 84.6% | 89.6% | 102% | 79.8% | 105% |
| CC(CN(C)C)Oc1ccccc1NC1=C(Cl)C(=O)C(Nc2ccccc2OC(C)CN(C)C)=C(Cl)C1=O (stereo not given) | -9.43% (active) | -34.5% (active) | -85.3% (active) | -72.2% (active) | -97.6% (active) | 58.9% | -76.4% (active) | -96.2% (active) | 3.54% (active) | -24.5% (active) |
| COc1ccc(/C=C/c2nnc(/C=C/c3ccc(OC)c(OC)c3)o2)cc1OC | 11.6% | 34% | 42.1% | 41.3% | 57.6% | 34.1% | 22.5% | 17.6% | 43.6% | 13.6% |
| CN(C)CCCOc1ccccc1NC1=C(Cl)C(=O)C(Nc2ccccc2OCCCN(C)C)=C(Cl)C1=O | -4.17% (active) | -40.3% (active) | -84.3% (active) | -60.1% (active) | -98.7% (active) | -24.3% (active) | -44.8% (active) | -90.5% (active) | 10.8% | 78.5% |
| CCc1c2c(nc3ccc(OC(=O)N4CCC(N5CCCCC5)CC4)cc13)-c1cc3c(c(=O)n1C2)COC(=O)[C@]3(O)CC | 1.34% (active) | 60.8% | 28.1% | 70.4% | 62.4% | 25.9% | 49.9% | 33% | 102% | 24.5% |
| COc1ccc(Cl)cc1Nc1nc(C(F)(F)F)ccc1C(=O)N/N=C/c1ccc(Cl)cc1 | -0.906% (active) | 20.4% | 46.8% | 57.2% | 27.6% | 44.5% | 45.2% | -34.7% (active) | 3.13% (active) | 41% |
| CCOC(=O)C1=CSC2=NC3=C(CCC/C3=C\c3ccc(Cl)cc3)C(c3ccc(Cl)cc3)N12 (stereo not given) | 89.6% | 6.15% (active) | 93.7% | 103% | 94.7% | 94.7% | 109% | 100% | 91.9% | 98.1% |
| CN1CCN(c2cc3c(cc2F)c(=O)c(C(=O)O)cn3-c2ccc(F)cc2)CC1 | 96.4% | 101% | 96.8% | 106% | 102% | 109% | 103% | 102% | 99.6% | 90.1% |

Reference: PubChem BioAssay (NCI)
